Source: PubChem BioAssay (EPA / NIEHS)
Records with an inconclusive call do not appear. Activity calls are given as the source filed them. Rule for the calls: active = hit-call score of the fitted dose curve at least 0.9, where 1 is the maximum; inconclusive = response in the unintended direction; inactive = score below 0.9.

What follows are compounds tested on xenobiotic metabolism (CYP1A2), CYP1A2 (gene 1544) (assay: CLD_CYP1A2_24hr: CellzDirect (CLD) Gene Expression Assay for xenobiotic metabolism (CYP1A2) at 24 hours (AID 2283683)).
Experimental: CLD_24hr is a cell-based, multiplexed-readout assay that uses hepatocyte, a human liver primary cell, with measurements taken at 24 hours after chemical dosing in a 96-well plate.CLD_CYP1A2_24hr is one of 16 assay component(s) measured or calculated from the CLD_24hr assay. It is designed to make measurements of mRNA induction, a form of inducible reporter, as detected with chemiluminescence signals by Quantitative Nuclease Protection Assay (qNPA) technology.Data from the assay component CLD_CYP1A2_24hr was analyzed at the endpoint, CLD_CYP1A2_24hr, in the positive analysis fitting direction relative to DMSO as the negative control and baseline of activity. Using a type of inducible reporter, gain-of-signal activity can be used to understand changes in the reporter gene as they relate to the gene CYP1A2. Furthermore, this assay endpoint can be referred to as a primary readout. To generalize the intended target to other relatable targets, this assay endpoint is annotated to the cyp intended target family, where subfamily is xenobiotic metabolism.
Human hepatocyte cultures were treated daily for two consecutive days with fresh dosing solutions containing appropriate concentrations of the 320 ToxCast chemicals (chemical identities were blinded to CellzDirect and other ToxCast collaborators), vehicle control (0.2% DMSO), and positive control inducers as summarized in Table 1. Due to the large number of treatment groups and chemicals examined, the ToxCast chemicals were divided into two groups (spanning two independent cultures of hepatocytes from separate donor preparations (Hu778: ToxCast plates 1 and 2; Hu776: ToxCast plates 3 and 4). Each preparation of human hepatocyte cultures was treated with respective vehicle control, medium only control, set of six positive controls/reference chemicals for the five hepatic receptor pathways, and a subset of eight of the ToxCast chemicals (indoxacarb, pyrithiobac-sodium, norflurazon, cyhalofop-butyl, methomyl, thiram, acetochlor, and propiconazole). These replicate data, coupled with internal replicates designed within the blinded ToxCast chemical library, provided additional data to evaluate interindividual differences between hepatocyte preparations and their potential impact on chemical profiles.Cell morphology and integrity were evaluated using phase-contrast microscopy as an indicator of hepatocyte cell health (Tyson & Green, 1987). Cultures for each treatment group (i.e., media, vehicle [0.2% DMSO], positive control inducers [multiple concentrations], and the ToxCast chemicals [multiple concentrations]) were observed and cell morphology was assessed relative to vehicle control cultures at each harvest time point (0, 6, 24, or 48 h). […] Images were evaluated at the conclusion of the study to assess changes in cell integrity and account for the effects of chemical exposure on uncharacteristic changes in concentration-dependent gene expression profiles. The results from these determinations of apparent cytotoxicity were annotated (yes/no) alongside the corresponding qNPA data for reference.At the conclusion of each treatment period, hepatocyte cultures (96-well) were washed with 1 volume of HBSS, lysed by addition of 25 ul ArrayPlate lysis buffer (HTG, Tucson, AZ), and 70 ul/well of Denaturation Oil, denatured by incubation at 95C for 10 min, and frozen at approximately -70C until analysis by nuclease protection assay (qNPA) (Roberts et al., 2007). For qNPA analysis, cell lysates were thawed at 50C for approximately 30 min, qNPA probes were added, and samples were incubated at 95C for 10 min to begin the detection process by denaturing the target RNA, dissociating the duplexes and secondary structure hybridization. At the conclusion of the hybridization period, S1 nuclease reagent was added to each sample to digest all nonprotected nucleotides at 50C for 60-90 min. […]

Row | SMILES | AC50 | outcome
1 | CCOc1cc(C(C)(C)C)ccc1C1COC(c2c(F)cccc2F)=N1 (stereo not given) | 15.7 µM (active) | 
2 | CC1(C)C(C=C(Cl)Cl)C1C(=O)OC(C#N)c1cccc(Oc2ccccc2)c1 (stereo not given) | 11 µM (active) | 
3 | COc1ccc(-c2ccccc2)cc1NNC(=O)OC(C)C | 0.255 µM (active) | 
4 | CCCCC(O)(Cn1cncn1)c1ccc(Cl)cc1Cl (stereo not given) | 1.9 µM (active) | 
5 | CC(C)N1C(=O)c2ccccc2NS1(=O)=O |  | inactive
6 | N#CN=C1SCCN1Cc1ccc(Cl)nc1 |  | inactive
7 | COc1cc(Cl)c(OC)cc1Cl |  | inactive
8 | CS(=O)(=O)c1cc(C(F)(F)F)ccc1C(=O)c1cnoc1C1CC1 |  | inactive
9 | CCOc1nc(C(Cl)(Cl)Cl)ns1 |  | inactive
10 | COC(=O)NC(=S)Nc1ccccc1NC(=S)NC(=O)OC | 12.2 µM (active) | 
11 | COC(=O)N(C(=O)N1CO[C@@]2(C(=O)OC)Cc3cc(Cl)ccc3C2=N1)c1ccc(OC(F)(F)F)cc1 | 1.28 µM (active) | 
12 | Clc1cccc(C(Cl)(Cl)Cl)n1 |  | inactive
13 | CCCN(CC)CC1COC2(CCC(C(C)(C)C)CC2)O1 (stereo not given) | 0.583 µM (active) | 
14 | COP(=S)(OC)SCn1nnc2ccccc2c1=O | 2.27 µM (active) | 
15 | CCCCC(C#N)(Cn1cncn1)c1ccc(Cl)cc1 (stereo not given) | 20 µM (active) | 
16 | O=C1C2CC=CCC2C(=O)N1SC(Cl)(Cl)Cl (stereo not given) |  | inactive
17 | CN=C=S |  | inactive
18 | Cc1cc(C)nc(Nc2ccccc2)n1 | 5.77 µM (active) | 
19 | CCNP(=S)(OC)O/C(C)=C/C(=O)OC(C)C (stereo not given) | 4.58 µM (active) | 
20 | O=P(O)(O)CCCl |  | inactive

Row | SMILES | AC50 | outcome
21 | CCOC(=O)C(C)OC(=O)c1cc(Oc2ccc(C(F)(F)F)cc2Cl)ccc1[N+](=O)[O-] (stereo not given) | 4.61 µM (active) | 
22 | Nc1c(Cl)c(Cl)nc(C(=O)O)c1Cl | 20 µM (active) | 
23 | CCNC(=O)NC(=O)C(C#N)=NOC |  | inactive
24 | COP(=S)(OC)Oc1ccc([N+](=O)[O-])c(C)c1 | 1.38 µM (active) | 
25 | CO/N=C(/C1=NOCCO1)c1ccccc1Oc1ncnc(Oc2ccccc2Cl)c1F |  | inactive
26 | Cn1c(-c2ccccc2)cc(-c2ccccc2)[n+]1C | 0.141 µM (active) | 
27 | CS(=O)(=O)c1ccc(C(=O)C2C(=O)CCCC2=O)c([N+](=O)[O-])c1 |  | inactive
28 | Cc1c(COC(=O)[C@@H]2[C@H](/C=C(\Cl)C(F)(F)F)C2(C)C)cccc1-c1ccccc1 | 32.2 µM (active) | 
29 | COC(=O)NS(=O)(=O)c1ccc(N)cc1 |  | inactive
30 | CCCCOCN(C(=O)CCl)c1c(CC)cccc1CC |  | inactive
31 | CC(C)NC(=O)N1CC(=O)N(c2cc(Cl)cc(Cl)c2)C1=O | 15.7 µM (active) | 
32 | CNC(=O)Oc1cccc2ccccc12 | 2.83 µM (active) | 
33 | CCSC(=O)N1CCCCCC1 |  | inactive
34 | Cc1nc(N(C)C)nc(OC(=O)N(C)C)c1C | 3.66 µM (active) | 
35 | Clc1nc(Cl)nc(Nc2ccccc2Cl)n1 |  | inactive
36 | O=C(Nc1ccccc1-c1ccc(Cl)cc1)c1cccnc1Cl | 6.74 µM (active) | 
37 | CCC(C)n1c(=O)[nH]c(C)c(Br)c1=O (stereo not given) | 7.45 µM (active) | 
38 | CCOc1nc(F)cc2nc(S(=O)(=O)Nc3c(Cl)cccc3Cl)nn12 |  | inactive
39 | CC(C)(C)C(=O)C(Oc1ccc(Cl)cc1)n1cncn1 (stereo not given) | 9.31 µM (active) | 
40 | N#Cc1c[nH]cc1-c1cccc2c1OC(F)(F)O2 | 1.56 µM (active) | 
